Assay results taken from PubChem BioAssay (EPA / NIEHS).
Several values for one entry are separate records, joined by “and”; a condition that tells them apart may be missing. Identical values can stand only once. Activity calls are given as the source filed them. How the source made its calls: active means hit-call score of the fitted dose curve at least 0.9, where 1 is the maximum; inactive means score below 0.9.

Each molecule was assayed on Interleukin-8 (IL8), CXCL8 (gene 3576) (assay: BSK_hDFCGF_IL8: BioMAP Diversity Plus: hDFCGF Assay for Interleukin-8 (IL8) Biomarker Activity (AID 2283058)). Conditions: primary human foreskin fibroblasts; actives raise or lower the signal.
Protocol: BSK_hDFCGF is a cell-based, multiplexed-readout assay that uses foreskin fibroblast, a human skin primary cell, with measurements taken at 24 hours after chemical dosing in a 96-well plate.BSK_hDFCGF_IL8 is an assay component measured in the BSK_hDFCGF assay. It measures IL-8 antibody related to regulation of gene expression using ELISA technology.Data from the assay component BSK_hDFCGF_IL8 was analyzed into 1 assay endpoint. This assay endpoint, BSK_hDFCGF_IL8, was analyzed with bidirectional fitting relative to DMSO as the negative control and baseline of activity. Using a type of binding reporter, gain or loss-of-signal activity can be used to understand changes in the signaling as they relate to the gene CXCL8. Furthermore, this assay endpoint can be referred to as a primary readout, because this assay has produced multiple assay endpoints where this one serves a signaling function. To generalize the intended target to other relatable targets, this assay endpoint is annotated to the cytokine intended target family, where the subfamily is interleukins.
The levels of cell surface (or secreted, indicated by the prefix "s") biomarker endpoints were measured by ELISA. Overt cytotoxicity to cells in confluent adherent cultures (all systems other than the BT system) was assessed by measuring total protein levels using sulforhodamine B (SRB) staining in parallel cultures at the time of biomarker measurements, indicated as SRB endpoints. For proliferation assays for adherent cell types, individual cell types are cultured at sub-confluence and relative cell numbers quantified by SRB staining at time points optimized for each system (48 h: 3C and CASM3C systems; 72 h: BT and HDF3CGF systems; 96 h: SAg system). SRB was performed by staining cells with 0.1% SRB after fixation with 10% TCA and reading wells at 560 nm.Viability and proliferation of PBMC (T cells) was quantified by Alamar Blue reduction for the SAg and BT systems. For PBMC viability (referred to as PBMC Cytotoxicity within the assay endpoint names), cells were plated (75,000/well in a 96-well plate) and then chemical samples added for 1 h before addition of activators, SEB and TSST-1 (20 ng/mL final concentration each). Cells were incubated for 90 h. Then, Alamar Blue (20 uL/well) (Invitrogen, Cat DAL1100) was added for 6 h, and the plates were read with a fluorescence microplate reader at 546/580 nm (excitation/emission). For PBMC proliferation, cells were plated and activated as above but incubated for only 16 h prior to addition of Alamar Blue. Plates were read after 6 h.

SMILES | outcome | AC50
COP(=O)(CCC(=O)NCO)OC | inactive | –
C=CC(=O)OCC(F)(F)C(F)F | – | 49.8 µM (active) and 48.3 µM (active)
CCNc1nc(Cl)nc(NC(C)(C)C)n1 | inactive | –
ClC(Cl)c1ccccc1 | inactive | –
ClC(Cl)=C(c1ccc(Cl)cc1)c1ccccc1Cl | – | 4.15 µM (active)
OCC(F)(F)OC(F)(F)C(F)(F)OC(F)(F)C(F)(F)OC(F)(F)CO | inactive | –
N#Cc1c(-c2ccc(Cl)cc2)[nH]c(C(F)(F)F)c1Br | inactive | –
COCCOCCO | inactive | –
c1nc[nH]n1 | inactive | –
CCCCc1ccccc1 | inactive | –
CCOP(=S)(OCC)SCSc1ccc(Cl)cc1 | inactive | –
O=C(O)C(F)(F)OC(F)(F)C(F)(F)OC(F)(F)C(=O)O | inactive | –
CCOP(=S)(OCC)SCn1nnc2ccccc2c1=O | inactive | –
O=C(O)C1C(C(=O)O)C2(Cl)C(Cl)=C(Cl)C1(Cl)C2(Cl)Cl (stereo not given) | inactive | –
Cc1c([N+](=O)[O-])cc2c(c1[N+](=O)[O-])C(C)(C)CC2(C)C | inactive | –
C=CC(=O)OCC(CC)(COC(=O)C=C)COC(=O)C=C | – | 3.17 µM (active)
c1cc2c3c(cccc3c1)CC2 | inactive | –
O=P(Oc1ccccc1)(Oc1ccccc1)Oc1ccccc1 | inactive | –
CCN(CC)c1ccccc1 | inactive | –
Cc1ccc2c(c1N)C(=O)c1ccccc1C2=O | inactive | –

SMILES | outcome | AC50
O=C(O)C(Cl)Cl | inactive | –
CCOC(=O)c1ccccc1C(=O)OCC | inactive | –
COC(=O)C(F)(F)C(F)(F)OC(F)(C(F)(F)F)C(F)(F)OC(F)=C(F)F (stereo not given) | inactive | –
CCC1(c2ccccc2)C(=O)N=C(O)NC1=O (stereo not given) | inactive | –
Cc1ccc([N+](=O)[O-])cc1C | inactive | –
ClC(Cl)(Cl)c1ccccc1 | inactive | –
O=c1ssc(Cl)c1Cl | – | 13.1 µM (active)
COP(N)(=S)OC | inactive | –
O=[N+]([O-])c1ccccc1 | inactive | –
CC(Cl)CN(C)C (stereo not given) | inactive | –
OCC(F)(F)OC(F)(F)C(F)(F)OC(F)(F)C(F)(F)OC(F)(F)F | inactive | –
CCOP(=S)(NC(C)C)Oc1ccccc1C(=O)OC(C)C (stereo not given) | inactive | –
ClC1=C(Cl)C2(Cl)C3C(Cl)C(Cl)CC3C1(Cl)C2(Cl)Cl (stereo not given) | – | 10.8 µM (active)
Nc1ccc([N+](=O)[O-])cc1Cl | inactive | –
c1ccc2c(c1)Nc1ccccc1S2 | inactive | –
Nc1ccc2ccccc2c1 | inactive | –
Cc1cccc(N)c1 | inactive | –
O=S(=O)(F)C(F)(F)C(F)(F)C(F)(F)C(F)(F)C(F)(F)C(F)(F)C(F)(F)C(F)(F)F | inactive | –
[N-]=[N+]=[N-] | inactive | –
N#Cc1cc([N+](=O)[O-])ccc1N | inactive | –
